Measurements as given in PubChem BioAssay AID1053143 (Broad Institute, 2014).
Among all 3,400 compounds or so, about 120 (3.5%) were called active. The rule behind the calls is not given here. Only a sample is shown. Entries with a potency or affinity are not part of this list.

assay: HepG2 cell cytotoxicity, dose response, cytotoxicity control, ATP luminescence, cherry-pick, activator set 2 (AID 1053143); details: HepG2 viability, CellTiter-Glo ATP luminescence, 72 h; series mostly up to 26 µM; activity change, negative = cytotoxicity: at the top concentration

SMILES	activity change, negative = cytotoxicity
Fc1cccc(CSc2ccc(-c3ccco3)nn2)c1	-3.59% (inactive)
CC(SCc1ccccc1)C(=O)Nc1ccccc1 (stereo not drawn)	-19.4% (inactive)
CCOC(=O)c1cc(OCC)c2c(ccc3ccccc32)n1	-16.6% (inactive)
COc1c(OC(C)=O)ccc(/C=C/c2ccc3cccc(OC)c3n2)c1[N+](=O)[O-]	-13.7% (inactive)
COc1cccc(/C=C/c2ccccn2)c1O	2.62% (inactive)
COc1cccc(/C=C/c2ccc3cccc(O)c3n2)c1OC	-17.3% (inactive)
COc1ccc(-c2csc(NC(=O)CC(C)C)n2)cc1	-14.7% (inactive)
COc1ccccc1N1CCN(/N=C\c2ccc(C)o2)CC1	27.8% (inactive)
COc1ccc(CCNC2CC(=O)N(CCc3ccccc3)C2=O)cc1OC (stereo not drawn)	-2.2% (inactive)
COc1ccc(Nc2nc(N)nc(CSc3nccn3C)n2)cc1	-1.36% (inactive)
COc1ccc(Nc2ccc3ccccc3c2)cc1	0.933% (inactive)
Clc1nc(Nc2ccccc2)nc(Nc2ccccc2)n1	-9.79% (inactive)
COc1ccc2cc(-c3cccnc3)ncc2c1	-8.05% (inactive)
O=[N+]([O-])c1ccc(Nc2nccc(Cl)n2)cc1	-17.5% [at 12 µM] (inactive)
COc1ccc(NC(=O)Nc2cc(C)ccn2)cc1	3.17% (inactive)
O=C(c1ccc(Cl)c([N+](=O)[O-])c1)N(Cc1ccc(Cl)cc1)C1CCS(=O)(=O)C1 (stereo not drawn)	-4.46% (inactive)
Cn1nnc(NC(=O)C(c2ccccc2)c2ccccc2)n1	1.29% (inactive)
O=C(CNC(=O)c1ccccc1)OCC(=O)N1N=C(c2ccc(Cl)cc2)CC1c1ccco1 (stereo not drawn)	0.766% (inactive)
C#CCNC(=O)/C=C/c1ccc(OC)cc1	-15.5% (inactive)
Cc1nc2ccc(NC(=O)c3ccc(Cl)s3)cc2s1	9.53% (inactive)
C=CCOc1ccc2c(OC)c3ccoc3nc2c1OC	-3.4% (inactive)

SMILES	activity change, negative = cytotoxicity
CCCC(=O)N(C)c1nnc(-c2ccc(OC)cc2)s1	-14.6% (inactive)
COc1ccc(C)cc1NC(=O)C1CCCN1S(=O)(=O)c1ccccc1F (stereo not drawn)	-12.2% (inactive)
Cn1cccc1C(=O)OCC(=O)c1cc2ccccc2o1	15.6% (inactive)
COc1cc(Cl)ccc1OCc1cc(C(=O)N2C[C@@H]3CCC[C@H]2C3)no1	5.09% [at 12 µM] (inactive)
O=C(/C=C/c1ccco1)Nc1nc(-c2ccccc2)cs1	-19.8% (inactive)
Nc1cc(-c2ccc(Cl)cc2)nn1-c1ccccc1	-12.7% (inactive)
Cc1occc1C(=O)O/N=C(\N)c1ccc(Cl)cc1	36.1% (inactive)
O=C(Nc1nc2ccccc2s1)c1ccc(F)cc1	-23% (inactive)
O=C(Nc1nc(=O)c2ccccc2s1)c1ccccc1	-0.099% (inactive)
O=C(c1ccccc1)c1cnc(-c2ccc(Cl)cc2)s1	-21.5% (inactive)
CCCC(=O)N/C(N)=N/c1nc2ccccc2o1	-11.3% (inactive)
Nc1nc(Nc2ccccc2F)sc1C(=O)c1ccccc1	25.7% (inactive)
Cc1nc(Nc2ccccc2)sc1C(=O)c1ccccc1	5.72% (inactive)
Cc1ccc(Nc2ncccc2C(N)=O)cc1[N+](=O)[O-]	-16.8% (inactive)
CCOC(=O)c1ccc(N2Cc3ccccc3C2=NC(=O)c2ccncc2)cc1	0.403% (inactive)
Cc1ccc(Nc2nc3ccccc3o2)cc1F	-28.7% [at 12 µM] (inactive)
O=c1sc2ccccc2n1CCCOc1ccccc1	-13.9% (inactive)
Cc1ccc(OCCn2cnc3ccccc3c2=O)c([N+](=O)[O-])c1	-2.42% (inactive)
Cn1c(-c2ccc([N+](=O)[O-])cc2)nc2ccccc21	-8.29% (inactive)
Fc1cccc(-c2ncc(-c3ccccc3)o2)c1	-8.72% (inactive)
O=C(Nc1cc(-c2ccccc2)cs1)c1ccco1	-12.4% (inactive)

SMILES	activity change, negative = cytotoxicity
O=C(Nc1nc2c(ccc3ccccc32)s1)c1ccco1	-31.8% (inactive)
Cc1cc(NC(=O)c2ccccc2)sc1C	-41.8% (inactive)
CCOC(=O)c1ccc2nc(NC(C)=O)sc2c1	8.97% (inactive)
O=C(Nc1nc2ccc([N+](=O)[O-])cc2s1)c1ccco1	-10.7% (inactive)
Cc1cc2sc(NC(=O)c3ccco3)nc2cc1Cl	-2.65% (inactive)
CCOc1ccc(NC(=O)Cc2ccccc2)cc1	-19.9% (inactive)
COC(=O)c1sc2nc3c(cc2c1N)CCCC3	-2.91% (inactive)
CC(C)c1ccc(NC(=O)c2cccc(Br)c2)cc1	17.8% (inactive)
COc1cc(/C=N/NC(=O)CNC(=O)c2ccccc2)ccc1OC(=O)c1cccs1	-19.2% (inactive)
O=C(Nc1nc2ccc(Cl)cc2s1)C1CC1	-16% (inactive)
CCC1CCCCN1S(=O)(=O)c1ccc(NC(=O)C2CC(=O)N(C(C)(C)C)C2)cc1 (stereo not drawn)	-2.85% (inactive)
O=c1[nH]c2ccccc2nc1CCc1ccccc1	-9.94% (inactive)
Cc1cc(N2CCCCC2)nc2ccc(NC(=O)CCC(=O)NCCC(C)C)cc12	-18.6% (inactive)
COc1cc(OC)cc(C(=O)NCC(=O)Nc2ccc(C)c(Cl)c2)c1	0.049% (inactive)
CCn1ccc(C(=O)Nc2ccc(Cl)cn2)n1	-0.072% (inactive)
c1ccc2c(c1)Cc1cc3ccccc3nc1-2	-11.6% (inactive)
O=C1c2ccccc2-c2nc3ccccc3cc21	-16.9% (inactive)
CC(C)Sc1ccc(C(=O)Nc2ccc(F)cc2F)cn1	-2.75% (inactive)
CCC(C)Sc1ccc(-c2nc3ccc(Cl)cn3c2NCc2ccccc2)cc1 (stereo not drawn)	-18.8% (inactive)
CN(Cc1ccsc1)C(=O)CCc1nnc(CCCc2ccccc2)o1	-9.96% (inactive)
O=C(Nc1ccccn1)C(=O)Nc1ccccn1	-5.28% (inactive)

SMILES	activity change, negative = cytotoxicity
Cc1n[nH]c(=O)nc1N/N=C/c1ccco1	13.9% (inactive)
Cc1nc(-c2ccc(NC(=O)c3ccccc3Br)cc2)cs1	-4.14% (inactive)
Cc1nc(-c2ccc(NC(=O)CC(C)C)cc2)cs1	-11.5% (inactive)
O=C(Nc1ccccc1N1CCN(c2ccccc2)CC1)c1ccccc1	-2.97% (inactive)
O=C(NC(=O)c1ccccc1)Nc1ccccc1O	-14.8% (inactive)
CCCNC(=O)Nc1cccc(C(=O)OC)c1	-14.5% (inactive)
c1ccc(-c2cnnc(-c3ccccn3)n2)cc1	-3.23% (inactive)
Nc1ccc2nc(-c3ccccc3)cnc2c1	-14.5% (inactive)
O=C(Nc1nccs1)c1cc2c(s1)-c1ccccc1OC2	-3.47% (inactive)
Cc1cc(O)c(NC(=O)c2cccc([N+](=O)[O-])c2)cc1C	1.55% (inactive)
COc1ccc(CCN2C(=NC(C)=O)SC3CS(=O)(=O)CC32)cc1OC (stereo not drawn)	1.28% (inactive)
COc1cccc(N/N=C/c2cccc(Br)c2O)c1	-1.94% (inactive)
Clc1ccccc1C=NNc1ccccn1	-19.2% (inactive)
CCCCSc1nnc(-c2ccc(C)cc2)n1C	-6.32% (inactive)
Cc1ccc(/C=C/c2nc3ccccc3[nH]2)o1	-25.4% (inactive)
Clc1ccc(Cn2c(/C=C/c3ccco3)nc3ccccc32)cc1	-7.76% (inactive)
COc1ccccc1C(=O)Nc1ccc2c(C)cc(=O)oc2c1	7.5% (inactive)
c1ccc2[nH]c(SCC3CCCCO3)nc2c1 (stereo not drawn)	9.84% (inactive)
Cc1cc2ncc(-c3ccccc3)nc2cc1C	-23.2% (inactive)
Oc1ccc(-c2cnc3ccccc3n2)cc1	-12% (inactive)
